Hits are enriched below; roughly 8.1% of the tested compounds scored in any of these assays.
KB-3-1 cytotox: kills parental KB-3-1 adenocarcinoma cells; AID 1347075; actives 1.4% (n = 400,000); KB-3-1 viability, CellTiter-Glo ATP luminescence, 72 h; Potency, µM (doses to about 46.1 µM), actives largely listed as cytotoxic; also: nearly all actives have a fitted effect of over 60% in size
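KB-3-1 cells, DMEM (no phenol red) + 10% FBS; compound by pin transfer, 72 h, 37 °C. Readout: CellTiter-Glo luminescence after 10 min. Data normalized, curve-fitted.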
ELG1 DNA repair: ELG1-dependent DNA repair inhibition | actives 2.3% (n = 330,000) | Potency, µM (series often up to 46.1 µM), usual class: inhibitors | AID 504467 | HEK293T ELG1-luciferase reporter, luminescence, 16 h; DNA damage induced by 5-fluorouridine; also: nearly all actives have a fitted effect of over 55% in size
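Step one: seed 2,000 cells per well. Step two: pin-transfer compound or DMSO alongside 5-fluorouridine. Step three: incubate 16 hr, 37 °C, 5% CO2. Step four: add ONE-Glo, wait 30 min, read luminescence.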
MCF10A rereplic: inducers of DNA re-replication in MCF 10A breast cells. actives 2.9% (n = 350,000). Potency, µM (highest dose often 46.1 µM), hits mostly activators. MCF 10A DNA re-replication, Hoechst nuclear intensity, 48 h; also: nearly all actives have a fitted effect of over 50% in size
SW480 rerep: induces DNA re-replication in SW480 colon adenocarcinoma cells. SW480 DNA re-replication, Hoechst DNA content imaging, 48 h. Potency, µM (series often up to 46.1 µM), usual class: activators. actives 1.8% (n = 340,000); also: nearly all actives have a fitted effect of over 55% in size
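Readout is total intensity of Hoechst-stained nuclei, excited at 405 nm and collected at 500-530 nm. Compound treatment lasted 48 hr at 37 C in 5% CO2 before staining.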
KB-V1 MDR tox: kills drug-selected multidrug resistant KB-V1 cells. Potency, µM (series often up to 46.1 µM), usual class: cytotoxic. actives 3.4% (n = 400,000). AID 1347076. KB-V1 MDR cells viability, CellTiter-Glo, 72 h; also: nearly all actives have a fitted effect of over 60% in size
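qHTS viability screen in drug-selected KB-V1 MDR cells: 72 h compound treatment at 37 degrees C, ATP luminescence end point.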
Of the large screens only hits and unclear results are named; the others gave an inactive call; ! = a repeat was not active. Calls follow the shape of the dose curve; as a rule, active = well fitted curve in the direction sought with a large enough effect; inconclusive = small, poorly fitted or top-dose-only effect, or another doubt; inactive = no such curve, though single readings can be large; an effect the other way counts as inactive or inconclusive.

O=C1NC[C@@H](c2ccccc2)OC(=O)[C@@H](Cc2ccc(F)cc2)C/C=C\C[C@@H]1CC(=O)N(CCO)Cc1ccccc1	KB-3-1 cytotox inconclusive, ELG1 DNA repair 21µM, MCF10A rereplic inconclusive
CC(C(=O)NC1CCCC1)N(C(=O)Cn1nnc(-c2ccc(F)cc2)n1)c1ccccc1F (stereo not drawn)	ELG1 DNA repair 16.4µM, KB-V1 MDR tox inconclusive
CC(=O)c1c(C)[nH]c(C(=O)OCC(=O)NCc2ccc(Cl)cc2)c1C	KB-3-1 cytotox inconclusive, ELG1 DNA repair inconclusive, MCF10A rereplic inconclusive
CCOC(=O)N1CCC(N2Cc3cccc(C(=O)NCc4ccc5c(c4)OCO5)c3C2=O)CC1	ELG1 DNA repair 23.1µM
Cc1ccc(NC(=O)Cn2c(=O)n(Cc3ccccc3)c(=O)c3c(C)c(C)sc32)c(C)c1	none (no result: ELG1 DNA repair, MCF10A rereplic, SW480 rerep)
CC(C)OC(=O)CC(=O)CSc1nc2c(c(-c3cccs3)c1C#N)CCC2	ELG1 DNA repair inconclusive, MCF10A rereplic 21µM
Cc1ccc(-c2nc(CS(=O)(=O)CC(=O)N3CCc4ccccc4C3)c(C)o2)cc1	KB-3-1 cytotox 18µM, ELG1 DNA repair inconclusive, KB-V1 MDR tox inconclusive
O=C(N/N=C/C=C/c1ccccc1)c1ccncc1	ELG1 DNA repair inconclusive
O=C(CN1CCN(S(=O)(=O)c2ccccc2)CC1)Nc1ccccc1C(=O)c1ccccc1	KB-3-1 cytotox inconclusive, ELG1 DNA repair inconclusive, KB-V1 MDR tox 3.7µM
CCOc1ccc(-c2nc(-c3ccc(OC)cc3)no2)cc1OCC	KB-V1 MDR tox 13µM
Cc1ccc(C(C)(C)NC(=O)C2CCC(=O)N(Cc3ccccc3F)C2)cc1 (stereo not drawn)	ELG1 DNA repair inconclusive, KB-V1 MDR tox inconclusive
CC1(C)Cc2nc3sc4c(=O)n(CC(=O)NCc5ccccc5)cnc4c3cc2CO1	KB-3-1 cytotox 2.6µM, MCF10A rereplic 6.5µM, SW480 rerep inconclusive, KB-V1 MDR tox 3.7µM
Cc1ccc(C(=O)CN2C(=O)c3ccccc3S2(=O)=O)cc1	ELG1 DNA repair inconclusive
CNC[C@@H]1OCc2cnnn2CCCC(=O)N([C@H](C)CO)C[C@H]1C	KB-V1 MDR tox inconclusive (no result: ELG1 DNA repair, MCF10A rereplic, SW480 rerep)
Cc1ccc(Sc2ccc(/C=C3/C(=O)NN(c4ccccc4)C3=O)o2)cc1	none
CCOC(=O)CSc1nc2ccsc2c(=O)n1C1CCN(C(=O)OCC)CC1	ELG1 DNA repair inconclusive, KB-V1 MDR tox 16µM
CCCn1c(/C=C/c2ccccc2)nc2ccccc21	ELG1 DNA repair inconclusive, MCF10A rereplic 23µM, SW480 rerep inconclusive
C[C@H]1CN([C@@H](C)CO)C(=O)CCCn2nncc2CO[C@H]1CN(C)S(=O)(=O)c1cccs1	none (no result: ELG1 DNA repair, MCF10A rereplic, SW480 rerep)
CC(C)(C)n1ncc2c(=O)n(CC(=O)NCc3ccccc3)cnc21	KB-3-1 cytotox 7.31µM, ELG1 DNA repair inconclusive, MCF10A rereplic 14.6µM, SW480 rerep 20.6µM, KB-V1 MDR tox inconclusive
O=C(OCn1ncc(Cl)c(Cl)c1=O)c1cccc(C(F)(F)F)c1	KB-3-1 cytotox 4.61µM, ELG1 DNA repair inconclusive, MCF10A rereplic 5.8µM, SW480 rerep 5.8µM, KB-V1 MDR tox inconclusive
CCCN1C(=O)c2ccccc2NC1c1ccc(OC)c(COc2ccc([N+](=O)[O-])cc2)c1 (stereo not drawn)	none (no result: ELG1 DNA repair, MCF10A rereplic, SW480 rerep)
CCN(CC(=O)Nc1c(F)cccc1F)C(=O)c1cc(-c2cccs2)nn1-c1ccccc1	ELG1 DNA repair inconclusive, MCF10A rereplic inconclusive, KB-V1 MDR tox inconclusive
O=C(O)CC(C(=O)Nc1ccc(Cl)cc1)N1CCCCCC1 (stereo not drawn)	ELG1 DNA repair inconclusive
CCOCCn1c(CN2CCN(c3ccc(F)cc3)CC2)nc2c1c(=O)n(C)c(=O)n2C	KB-3-1 cytotox inconclusive, ELG1 DNA repair inconclusive, KB-V1 MDR tox 9.2µM
O=C(NCCOc1ccccc1)C(=O)NCC1CCCO1 (stereo not drawn)	ELG1 DNA repair inconclusive, KB-V1 MDR tox inconclusive
CC(C)CNC(=O)CSc1ccc(S(=O)(=O)N2CCN(C)CC2)cn1	none
COc1ccc(NC(=O)COCc2cc(-c3ccco3)on2)cc1Cl	KB-3-1 cytotox inconclusive (no result: ELG1 DNA repair, MCF10A rereplic, SW480 rerep)
CS(=O)(=O)Oc1ccc2c(c1)O/C(=C\c1cccc([N+](=O)[O-])c1)C2=O	ELG1 DNA repair 18µM
Cc1c(C(=O)OCC(=O)NCCN2C(=O)CSC2=O)oc2c1ccc1ccccc12	ELG1 DNA repair inconclusive, MCF10A rereplic inconclusive, SW480 rerep inconclusive, KB-V1 MDR tox 23µM
COC(CN(C(=O)CCl)C(C(=O)NC1CCCCC1)c1ccc(Cl)cc1)OC (stereo not drawn)	KB-3-1 cytotox inconclusive, KB-V1 MDR tox inconclusive
CO/N=C/c1ccc(N2CCN(C(=O)c3cccc(C(F)(F)F)c3)CC2)c([N+](=O)[O-])c1	KB-3-1 cytotox inconclusive, ELG1 DNA repair inconclusive, SW480 rerep inconclusive, KB-V1 MDR tox 10µM
Clc1ccc(CNc2cc(-c3ccccc3)nc3nncn23)cc1	none (no result: ELG1 DNA repair, MCF10A rereplic, SW480 rerep)
Cn1c(SCC(=O)c2ccc3c(c2)Cc2ccccc2-3)nnc1-c1cccc(N)c1	KB-V1 MDR tox 16µM
CS/C(=N\S(=O)(=O)c1cccs1)Nc1ccc(Br)cc1F	MCF10A rereplic 23µM!, KB-V1 MDR tox inconclusive
O=C(OCc1nnc(-c2ccccc2)o1)C1CCN(C(=O)c2ccc(Cl)cc2)CC1	SW480 rerep inconclusive
Cc1ccccc1S(=O)(=O)Cc1ccc(C(=O)NCc2ccccc2Cl)o1	KB-V1 MDR tox inconclusive (no result: ELG1 DNA repair, MCF10A rereplic, SW480 rerep)
CCc1nc2ccc(C(=O)N3CCN(C(=O)c4ccco4)CC3)cn2c1N(C)C(=O)c1cccc(OC)c1	none (no result: ELG1 DNA repair, MCF10A rereplic, SW480 rerep)
COC(=O)c1ccc(N2C(c3cc(OC)cc(OC)c3)=Cc3ccc(-c4cccnc4)cc3C2CC(=O)C2CC2)cc1 (stereo not drawn)	none (no result: ELG1 DNA repair, MCF10A rereplic, SW480 rerep)
O=C(CNC(=O)c1ccc(Cl)cc1)NC1CCCCC1	SW480 rerep 8.2µM
O=C(NNC(=S)Nc1ccccc1)c1cc(-c2cccnc2)nc2ccccc12	none
CC1CCCC(NC(=O)CNC(=S)N(Cc2ccccc2)Cc2cccs2)C1C (stereo not drawn)	ELG1 DNA repair inconclusive, MCF10A rereplic 13µM, SW480 rerep inconclusive, KB-V1 MDR tox inconclusive
CC(C)(C)c1ccc(C(=O)N/N=C/c2cccc(Cl)c2)cc1	KB-3-1 cytotox inconclusive, ELG1 DNA repair inconclusive, SW480 rerep inconclusive, KB-V1 MDR tox 23µM
CCc1ccc(-c2nc(CS(=O)CC(=O)NCCCN3CCOCC3)c(C)o2)cc1 (stereo not drawn)	KB-3-1 cytotox inconclusive
C=CCn1c2ccccc2c2nnc(SCCCn3c(=O)[nH]c4ccccc43)nc21	KB-3-1 cytotox inconclusive, ELG1 DNA repair inconclusive, MCF10A rereplic 21µM, KB-V1 MDR tox inconclusive
CCCc1nc2c(C)cc(Br)cn2c1Cc1ccc(OC)cc1C	none (no result: ELG1 DNA repair, MCF10A rereplic, SW480 rerep)
N#Cc1c(NCCO)nc(NCc2ccccc2)c2c1CCN(Cc1ccccc1)C2	MCF10A rereplic inconclusive
CCCS(=O)(=O)NC(=O)C1(C)CCCN(C(=O)c2ccc(C#N)cc2)C1 (stereo not drawn)	none (no result: ELG1 DNA repair, MCF10A rereplic, SW480 rerep)
O=C(Nc1ccc(S(=O)(=O)Nc2ncccn2)cc1)c1cccc([N+](=O)[O-])c1	none (no result: ELG1 DNA repair, MCF10A rereplic, SW480 rerep)
O=C(CN1C(=O)NC2(CCCCC2)C1=O)Nc1ccc(Cl)cc1	none
